ChEMBL document CHEMBL4513149, “CO-ADD screening of MMV (CH) - MMV compounds” (2021)
Measured potencies and affinities stand elsewhere.

These compounds were tested on Klebsiella pneumoniae. Conditions: Concentration 20 uM; ASSAY_TEST Inhibition of Bacterial Growth; detection method Absorption (OD600); MEDIA CAMHB; plate type 384well; NBS; CORNING #3640; time 18 hr.

Structure (SMILES)	Inhibition
c1ccc(Oc2ccc(-c3cncc(-c4ccc5[nH]ccc5c4)n3)cc2)cc1	5.9%
COc1cccc(OC)c1C(=O)Nc1ccc(Cl)c(-c2nc3ccccc3s2)c1	2.41%
COc1ccc(C2=NN(C3CCCCCC3)C(=O)[C@@H]3CC=CC[C@H]23)cc1OCCCCOc1ccc(-c2nnn[nH]2)cc1	8.89%
Cc1ccc(-c2nc(CN(Cc3ccccn3)C(C)C)cs2)o1	14.74%
CCc1cc(=O)n(C)c(SC(C)C(=O)Nc2ccc(F)cc2)n1 (stereo unspecified)	3.6%
Cc1ccccc1CN1CCC(O)(c2ccc(Cl)c(C(F)(F)F)c2)CC1	11.69%
CCOc1ccccc1C(=O)Nc1cccc(-c2nc3ncccn3c2C)c1	11.04%
COc1ccc(C2=NCCN2)cc1-c1cn(-c2cccc(C3=NCCN3)c2)nn1.O=C(O)C(F)(F)F.O=C(O)C(F)(F)F	17.32%
N#Cc1ccc(-c2ccc(OCC(N)=O)cc2)cc1	5.71%
CCc1ccc(C(NCc2nc(N)nc(N(C)C)n2)C(C)C)cc1 (stereo unspecified)	-6.55%
CCNC(=O)C(C)Nc1nc(-c2cccnc2)nc2sc(C)c(C)c12 (stereo unspecified)	-9.71%
CCc1nc2ccc(Cl)cn2c1C(=O)NCc1ccc(N2CCC(c3ccc(OC(F)(F)F)cc3)CC2)cc1 [TELACEBEC]	18.33%
CCOc1ccc(OCC(=O)Nc2cc(C)cc(C)c2)cc1	6.85%
CCOc1ccc2cc(-c3nn(C(C)(C)C)c(N)c3C(N)=O)cnc2c1.Cl	13.27%
Cc1ccc2nc(Cl)c(CNCc3cccs3)cc2c1	1.61%
CCc1ccc(S(=O)(=O)Nc2cc(CN3CCN(CCC(C)C)CC3)ccc2C)cc1	18.36%
Cc1ccccc1C(=O)N1N=C(Nc2ccccc2)SC1(C)C	6.87%
Nc1ncc(Br)cc1-c1nc2cc(Cl)cnc2[nH]1	20.39%

Structure (SMILES)	Inhibition
Cc1cccc(Cn2ccc(NC(=O)c3ccc4c(c3)OCO4)n2)c1	15.15%
Cl.c1ccc(Oc2ccc(-c3cc(N4CCNCC4)[nH]n3)cc2)cc1	-6.32%
O=C(NC1CC1)c1ccc(N2CCC(Cc3ccccc3)CC2)nc1	19.39%
O=C1N(Cc2cc3ccccc3s2)CC2CN(Cc3ccccc3)CCN12 (stereo unspecified)	2.73%
CNc1cc(C)nc(C2CN(C(=O)c3n[nH]c4ccccc34)CCO2)c1 (stereo unspecified)	20.78%
COc1ccc(N(CCc2cccc(C)n2)C(C)=O)cc1	13.85%
CC(C)(C)c1cc(C(=O)N2CCN(c3nccnc3C#N)CC2)n(Cc2ccccc2)n1	14.9%
CNC1C(OC2C(OC3C(O)C(O)C(NC(=N)N)C(O)C3NC(=N)N)OC(C)C2(O)C=O)OC(CO)C(O)C1O.CNC1C(OC2C(OC3C(O)C(O)C(NC(=N)N)C(O)C3NC(=N)N)OC(C)C2(O)C=O)OC(CO)C(O)C1O.O=S(=O)(O)O.O=S(=O)(O)O.O=S(=O)(O)O (stereo unspecified)	-10.2%
CC(C)(C)CN1C(=O)C(c2ccccc2)(c2ccccc2)N=C1N	14.16%
Cc1cccc(-c2nc(Nc3ccncn3)c3sccc3n2)n1	15.76%
Cl.Cn1ccnc1CNCCS(=O)(=O)c1cccc(Nc2ccc(-c3cccc(F)c3)cn2)c1	13.22%
CCC(=O)Nc1ccccc1C(=O)Nc1ccccn1	11.13%
O=C1COCc2ccc(Br)cc2N1Cc1ccc(C(F)(F)F)cc1	17.24%
CNC(=O)C1Cc2c([nH]c3cc(Cl)ccc23)C2(CCN(CCc3ccccc3)CC2)N1 (stereo unspecified)	10.39%
Cc1cc2nc(NC(=O)C(C)(C)C)nc(Cl)c2n1Cc1ccc(Cl)cc1	1.22%
CC(=O)N(CCN(C(=O)c1ccc(F)cc1)c1ccccc1)c1ccccc1	8.37%
COc1cccc2c(C)nc(N=C(N)N)nc12.O=C(O)C(F)(F)F.O=C(O)C(F)(F)F	9.38%
O=C(c1[nH]nc2c1CCCC2)N1CCN(Cc2ccc3c(c2)OCO3)CC1	7.71%
